Assay outcomes deposited in PubChem by National Center for Advancing Translational Sciences (NCATS).
The list is not random: actives were taken first. Their share in the collection is about 3.6%.
S16 viability: S16 Schwann cell cytotoxicity; S16 Pmp22-F2sN Schwann cells viability, CellTiter-Glo, 24 h; Potency, µM (top dose mostly 57.5 µM), for the others: top-dose activity change, negative = cytotoxicity, usual class: cytotoxic; 43,000 tested, 0.48% active; AID 1508642; note: potency is the fitted concentration of half-maximal effect; % is set by controls: 0 for no effect and ±100 for the full control effect; nearly all actives have a fitted effect of over 65% in size
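Rat S16 Schwann reporter line, 24 h treatment with library compounds delivered at 23 nL per well. Cell viability by CellTiter-Glo luminescence.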
PMP22 txn: PMP22 gene transcription modulation; S16 Pmp22-F2sN Schwann cells, FLuc/NLuc coincidence luminescence, 24 h; Potency, µM (top dose mostly 57.5 µM), for the others: top-dose activity change, negative = inhibition, hits mostly inhibitors; 43,000 tested, 2% active; active = clear falling dose curves in both reporters; inconclusive = both reporters move, but less clearly or upward; inactive = either reporter flat; the % is the NLuc reporter signal; note: potency is the fitted concentration of half-maximal effect; % is set by controls: 0 for no effect and ±100 for the full control effect
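Schwann cells carrying the coincidence reporter were exposed to library compounds for 24 h at 37C, then lysed and read for FLuc and, after quenching, NLuc luminescence on a CCD imager.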
SKOV3 invasion: inhibitors of ovarian cancer cell adhesion and invasion in omental model; SKOV3ip1-GFP adhesion/invasion on 3D omental model, fluorescence; Potency, µM (doses to about 45.8 µM), inactives show top-dose activity change, negative = inhibition, most hits filed as inhibitors; 46,000 tested, 0.1% active; AID 1963576;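 note: potency is the fitted concentration of half-maximal effect; plate controls were DMSO wells for no effect and tomatine positive control wells for full effect; nearly all actives have a fitted effect of over 65% in size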
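Primary human omental fibroblast/mesothelial 3D culture pre-formed 48 h. SKOV3ip1-GFP cells added with compounds (0.36-46 umol/L), incubated 2 h RT/16 h 37 C, fixed; GFP cells quantified at 488/509 nm.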
HTT-AS act: activates huntingtin-antisense promoter activity. HEK293 HTT-AS promoter firefly luciferase reporter, 24 h; response scale: percent change from vehicle, -100% = no light. Potency, µM (doses to about 57.5 µM), without a hit: at the highest dose activity change, positive = activation, hits mostly activators. 48,000 tested, 0.24% active. AID 1508624; note: potency is the fitted concentration of half-maximal effect; nearly all actives have a fitted effect of over 55% in size
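Luminescence was read after Dual-Glo reagent and a 10 min room-temperature incubation. Values were normalized to vehicle (0% activity) and zero RLU (-100% activity). Reporter HEK293 cells had been exposed to compounds (up to 57.5 uM final) for 24 h.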
pS6 MEF inh: inhibitors of mTORC1 signaling in Tsc2-/- p53-/- MEF cells | AID 493208 | Potency, µM (titrated, usually from 38.3 µM), for inactives: top-dose activity change, negative = inhibition, most hits filed as inhibitors | 44,000 tested, 0.78% active | Tsc2-/- p53-/- MEF, phospho-rpS6 immunofluorescence/PI, 24 h;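 note: potency is the fitted concentration of half-maximal effect; plate controls were DMSO for no effect and rapamycin for full effect; nearly all actives have a fitted effect of over 50% in size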
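Compounds act on Tsc2-/-, p53-/- fibroblasts carrying an empty vector for 24 h before fixation and dual staining for phospho-S6 and DNA (propidium iodide). Values are percentages of cells above a rapamycin-defined pS6/PI threshold.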
HTT prom inh: inhibitors of huntingtin promoter activity; HEK293 HTT promoter firefly luciferase reporter, 24 h; Potency, µM (top dose mostly 57.5 µM), for the others: at the top dose activity change, negative = inhibition, actives largely listed as inhibitors; 48,000 tested, 0.93% active; note: potency is the fitted concentration of half-maximal effect; nearly all actives have a fitted effect of over 50% in size
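HEK293 Fluc reporter, 2,500 cells/well, 24 h pre-culture; cpds up to 57.5 uM final, 24 h 37 degrees C; Dual-Glo, 10 min RT; normalized vehicle = 0%, zero RLU = -100%.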
NLuc saturating: counter-screen for PMP22 expression modulators: NanoLuc inhibition, saturating substrate | shares compounds with PMP22 txn | Potency, µM (top dose mostly 57.5 µM), for the others: at the highest dose activity change, negative = inhibition, usual class: inhibitors | Secreted NLuc enzyme (filtered S16 cell medium), Nano-Glo luminescence | 690 tested, 4% active; note: potency is the fitted concentration of half-maximal effect; % is set by controls: 0 for no effect and ±100 for the full control effect
NLuc Km counter: inhibits NanoLuc under Km conditions, PMP22 counter-screen; secreted NLuc enzyme, coelenterazine luminescence, Km conditions; Potency, µM (titrated, usually from 57.5 µM), for the others: at the top dose activity change, negative = inhibition, most hits filed as inhibitors; shares compounds with PMP22 txn; 690 tested, 5% active; note: potency is the fitted concentration of half-maximal effect; % is set by controls: 0 for no effect and ±100 for the full control effect
FLuc ctr PMP22: inhibits firefly luciferase, PMP22 counter-screen. shares compounds with PMP22 txn. purified P. pyralis FLuc, luminescence, 10 min. Potency, µM (doses to about 57.5 µM), for the others: top-dose activity, negative = inhibition, most hits filed as inhibitors. 690 tested, under 10 active. AID 1508640; note: % of control where 0% means no effect
Target sequence (P08659 whole entry, looked up): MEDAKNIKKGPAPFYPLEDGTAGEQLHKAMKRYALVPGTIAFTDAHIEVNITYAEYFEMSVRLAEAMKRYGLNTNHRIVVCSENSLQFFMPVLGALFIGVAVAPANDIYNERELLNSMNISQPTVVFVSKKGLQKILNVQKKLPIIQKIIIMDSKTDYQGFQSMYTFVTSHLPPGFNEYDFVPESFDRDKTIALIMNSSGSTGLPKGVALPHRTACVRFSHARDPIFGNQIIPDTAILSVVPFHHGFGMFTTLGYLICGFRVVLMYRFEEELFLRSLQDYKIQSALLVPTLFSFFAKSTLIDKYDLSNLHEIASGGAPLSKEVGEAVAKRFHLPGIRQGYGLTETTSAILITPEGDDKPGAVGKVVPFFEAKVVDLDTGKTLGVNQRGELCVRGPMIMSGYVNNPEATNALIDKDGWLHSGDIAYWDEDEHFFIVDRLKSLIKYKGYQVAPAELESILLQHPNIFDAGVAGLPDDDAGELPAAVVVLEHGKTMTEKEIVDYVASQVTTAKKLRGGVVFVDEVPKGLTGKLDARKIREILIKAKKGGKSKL
S16 viab conf: confirmation of cytotoxicity in S16 Pmp22-F2sN Schwann cells (luciferase reporters placed in the Pmp22 gene); 690 tested, 7% active; shares compounds with PMP22 txn; S16 Schwann cells viability, CellTiter-Glo ATP luminescence, 24 h; Potency, µM (titrated, usually from 57.5 µM), without a hit: at the top dose activity change, negative = viability loss, hits mostly cytotoxic; AID 1508641; note: potency is the fitted concentration of half-maximal effect; % is set by controls: 0 for no effect and ±100 for the full control effect
PMP22 txn cnf: confirmation of modulators of PMP22 gene transcription in S16 cells. shares compounds with PMP22 txn. S16 Schwann cells Pmp22-F2sN, dual luciferase, 24 h. Potency, µM (doses to about 57.5 µM), without a hit: at the top dose activity change, negative = inhibition, usual class: inhibitors. 690 tested, 22% active. AID 1508646; active = clear falling dose curves in both reporters; inconclusive = both reporters move, but less clearly or upward; inactive = either reporter flat; the % is the FLuc reporter signal; note: potency is the fitted concentration of half-maximal effect
Starred values were filed as active, the others as inactive. Unless noted, calls come from the whole dose curve; as a rule, active = well fitted curve in the direction sought with a large enough effect; inconclusive = small, poorly fitted or top-dose-only effect, or another doubt; inactive = no such curve, though single readings can be large; an effect the other way counts as inactive or inconclusive.

Screening CCCCC(CC)CNC(=O)c1ccc2c(=O)n(Cc3ccc(OC)cc3)c(=O)[nH]c2c1 (centres undefined) returned S16 viability 2.5%, PMP22 txn 12.1µM*, SKOV3 invasion inactive, HTT-AS act -5.9%, pS6 MEF inh -24.0%, HTT prom inh -2.4%, NLuc saturating 6.0%, NLuc Km counter 20.0%, FLuc ctr PMP22 2.9%, S16 viab conf 4.3% and PMP22 txn cnf inconclusive.
CC(C)(C)c1nc2c3cc[nH]c(=O)c3c3cc(F)ccc3c2[nH]1 was read as SKOV3 invasion 4.8%, HTT-AS act -7.2% and HTT prom inh -3.1%.
`CCCCN(Cc1cc2ccccc2[nH]c1=O)C(=O)c1cccc(Cl)c1` gave S16 viability -0.3%, PMP22 txn 20µM*, SKOV3 invasion -9.5%, HTT-AS act -13.2%, pS6 MEF inh 4.1%, HTT prom inh inconclusive, NLuc saturating inconclusive, NLuc Km counter inconclusive, FLuc ctr PMP22 3.0%, S16 viab conf inconclusive and PMP22 txn cnf -11.6%.
`O=C(Nc1ncc(SCCN2CCCC2)s1)[C@]1(c2ccc(S(=O)(=O)C3CC3)cc2)C[C@@H]1C1CCCCC1` gave SKOV3 invasion -4.8%, HTT-AS act -18.6% and HTT prom inh -11.6%.
Screening O=C(NCCCN1CCN(c2ccccc2)CC1)c1ccc2nc(CCc3ccccc3)oc2c1 returned S16 viability inconclusive, PMP22 txn 18.9µM*, SKOV3 invasion inconclusive, HTT-AS act -22.5%, pS6 MEF inh 0.1%, HTT prom inh inconclusive, NLuc saturating -15.0%, NLuc Km counter -5.5%, FLuc ctr PMP22 -5.7%, S16 viab conf -26.4% and PMP22 txn cnf inconclusive.
For CCCCCn1c(=N)n(CC(O)COc2cccc(C)c2)c2ccccc21 (centres undefined) the results were S16 viability inconclusive, PMP22 txn 17.8µM*, SKOV3 invasion inconclusive, HTT-AS act -33.2%, pS6 MEF inh 3.69µM*, HTT prom inh inconclusive, NLuc saturating -11.1%, NLuc Km counter 4.4%, FLuc ctr PMP22 -3.5%, S16 viab conf 21.7µM* and PMP22 txn cnf 16.3µM*.
For CN(C1CCc2c(c3ccccc3n2CC(=O)O)C1)S(=O)(=O)c1ccc(F)cc1 (centres undefined) the results were SKOV3 invasion -33.7%, HTT-AS act -2.9% and HTT prom inh 4.5%.
Cc1ccc(S(=O)(=O)N2CCN(Cc3noc(CCC(=O)N4CCCCC4)n3)CC2)c(C)c1 was read as S16 viability -22.4%, PMP22 txn inconclusive, SKOV3 invasion -3.9%, HTT-AS act -24.1%, pS6 MEF inh -10.8%, HTT prom inh -23.1%, NLuc saturating 0.0%, NLuc Km counter 3.2%, FLuc ctr PMP22 2.6%, S16 viab conf -13.1% and PMP22 txn cnf -15.6%.
`COc1cc(NC(=O)c2ccc(-c3ccc(Cl)cc3)o2)cc(OC)c1` gave SKOV3 invasion -4.5%, HTT-AS act -5.8% and HTT prom inh inconclusive.
Screening COC1=C2C[C@@H](C)C[C@H](OC)[C@@H](O)[C@@H](C)C=C(C)[C@H](OC(N)=O)[C@@H](OC)C=CC=C(C)C(=O)NC(=CC1=O)C2=O returned SKOV3 invasion -4.8%, HTT-AS act -65.0% and HTT prom inh inconclusive.
Screening COc1ccc(N2CCN(CCCNC(=O)c3ccc4nc(Cc5ccccc5)oc4c3)CC2)cc1 returned S16 viability inconclusive, PMP22 txn 18.9µM*, SKOV3 invasion inconclusive, HTT-AS act -26.2%, pS6 MEF inh -4.2%, HTT prom inh inconclusive, NLuc saturating inconclusive, NLuc Km counter inconclusive, FLuc ctr PMP22 -2.3%, S16 viab conf inconclusive and PMP22 txn cnf inconclusive.
`COc1ccc(-c2ccc3c(N4CCOCC4)nc(N4C[C@@H](C)O[C@@H](C)C4)nc3n2)cc1CO` gave SKOV3 invasion -5.2%, HTT-AS act -23.0% and HTT prom inh inconclusive.
CCc1ccccc1NC(=O)CSc1ncc(S(=O)(=O)c2ccc(C(C)C)cc2)c(N)n1 was read as S16 viability -2.1%, PMP22 txn 17.9µM*, SKOV3 invasion inactive, HTT-AS act -43.3%, pS6 MEF inh 0.3%, HTT prom inh inconclusive, NLuc saturating inconclusive, NLuc Km counter 1.0%, FLuc ctr PMP22 4.8%, S16 viab conf 21.4% and PMP22 txn cnf inconclusive.
Screening COc1ccc(C)cc1NC(=O)c1nnn(CC(=O)Nc2c(C)cccc2C)c1N returned S16 viability 0.7%, PMP22 txn 9.15µM*, SKOV3 invasion -8.1%, HTT-AS act -2.9%, pS6 MEF inh -4.7%, HTT prom inh -4.5%, NLuc saturating 0.7%, NLuc Km counter 5.0%, FLuc ctr PMP22 1.0%, S16 viab conf inconclusive and PMP22 txn cnf inconclusive.
